Assay results taken from PubChem BioAssay (EPA / NIEHS).
Activity calls are given as the source filed them. How the source made its calls: active means hit-call score of the fitted dose curve at least 0.9, where 1 is the maximum; inactive means score below 0.9.

test: ATG_CMV_CIS: Attagene CIS-FACTORIAL HepG2 Assay for human CMV (Internal Marker) (AID 2282928); conditions: HepG2 CMV promoter reporter, transcription factor profiling; actives raise or lower the signal;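 further: endpoint acts as a background internal control marker rather than a target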
Method: ATG_CIS is a cell-based, multiplexed-readout assay that uses HepG2, a human liver cell line, with measurements taken at 24 hours after chemical dosing in a 24-well plate.ATG_CMV_CIS is one of 52 assay component(s) measured or calculated from the ATG_CIS assay. It is designed to make measurements of mRNA induction, a form of inducible reporter, as detected with fluorescence intensity signals by Reverse transcription polymerase chain reaction (RT-PCR) and Capillary electrophoresis technology.Data from the assay component ATG_CMV_CIS was analyzed into 1 assay endpoint. This assay endpoint, ATG_CMV_CIS, was analyzed with bidirectional fitting relative to DMSO as the negative control and baseline of activity. Using a type of inducible reporter, measures of mRNA for gain or loss-of-signal activity can be used to understand the background control at the transcription factor-level as they relate to the gene . Furthermore, this assay endpoint can be referred to as a secondary readout, because this assay has produced multiple assay endpoints where this one serves a background control function. To generalize the intended target to other relatable targets, this assay endpoint is annotated to the background measurement intended target family, where the subfamily is internal marker.
Human liver HepG2 cells are transiently transfected with multiple reporter transcription units (MRTUs) in 6-well plates using FuGene 6 reagent (Roche; 3 ml FuGene/1 mg DNA). The MRTU constructs are regulated by a cis-regulating element (promoter). […] A major difference between the CIS and TRANS system is that in CIS activities of endogenous TFs are measured, whereas the TRANS assay evaluates changes in activities of exogenous, chimeric NR-Gal4 proteins. […] At the end of 24 hour incubation, total RNA was isolated using TriZol reagent (Invitrogen). The isolated RNA is then reverse-transcribed using oligo(dT) primer and Mo-MLV reverse transcriptase (Invitrogen) with DNAse I (Ambion) treatment for 30 min. The one-tenth of the produced cDNA was amplified by PCR using Taq DNA polymerase (Invitrogen) and two reporter sequence-specific primers. The PCR products were fluorescently labeled by primer extension with 6-arboxyfluorescein (6-FAM) 5'-labeled reporter sequence-specific primer (2 min at 95 C, 20 s at 68 C and 10 min at 72 C) and these products were digested with 5U of HpaI (New England Biolabs) for 2h at 37 C. The fragments were purified using Qiaquick PCR columns (Qiagen), analyzed on an ABI 3130xL genetic analyzer (Applied Biosystems) with peak positions identified by using a set of X-rhodamine (ROX)-labeled MapMarker1000 molecular weight standards (BioVentures). The raw capillary electrophoresis data was processed using Attagraph software (Attagene).

Row | SMILES | outcome | AC50
1 | CC(C)(CO)COC(=O)C(C)(C)CO | inactive | –
2 | COc1ccc(-c2coc3cc(O)cc(O)c3c2=O)cc1 | – | 21.6 µM (active)
3 | CCCCCCCCCC[N+](C)(CCCCCCCCCC)CCC[Si](OC)(OC)OC | inactive | –
4 | CC(=O)/C=C/C1C(C)=CCCC1(C)C (stereo not given) | inactive | –
5 | Nc1ccc(C(=O)OCCCOC(=O)c2ccc(N)cc2)cc1 | inactive | –
6 | CCN(CC)c1cccc(C)c1 | inactive | –
7 | CCCc1ccc(O)c(OC)c1 | inactive | –
8 | CCCCCCCCCCCC(=O)OCC | inactive | –
9 | CC1=CCC(C(C)C)C=C1 (stereo not given) | inactive | –
10 | CCC(=O)C1CC(C(C)C)CC=C1C (stereo not given) | inactive | –
11 | CCOC(=O)c1ccc(C)cc1 | inactive | –
12 | CC(C)CC(=O)OCc1ccccc1 | inactive | –
13 | C=CCNCC=C | inactive | –
14 | CC(C)c1ccc(O)c(C(C)C)c1 | inactive | –
15 | CCCCNC(=S)NCCCC | inactive | –
16 | C[N+](C)(C)CCCNS(=O)(=O)C(F)(F)C(F)(F)C(F)(F)C(F)(F)C(F)(F)C(F)(F)C(F)(F)C(F)(F)F | – | 55.4 µM (active)
17 | CO[Si](C)(C)OC | inactive | –
18 | CC(C)(O)Cc1ccccc1 | inactive | –
19 | C=CCCCCCCCCO | inactive | –
20 | Nc1ccnc(=O)[nH]1 | inactive | –

Row | SMILES | outcome | AC50
21 | O=C(O)CCC(=O)O | inactive | –
22 | CCCCCCCCCC(C)=O | inactive | –
23 | CC(C)CCOCc1ccccc1 | inactive | –
24 | O=C1CCCN1C1CCCCC1 | inactive | –
25 | C=CCOC(=O)c1ccc(C(=O)OCC=C)c(C(=O)OCC=C)c1 | inactive | –
26 | CCCCCCCCCCCC(=O)N(C)CC(=O)O | – | 97.5 µM (active)
27 | CC(=O)CCC=C(C)C | inactive | –
28 | CC(C)c1cc(C(C)C)cc(C(C)C)c1 | – | 36 µM (active)
29 | CCN1CCCC1=O | inactive | –
30 | O=C1CCCCCCCCCCC1 | inactive | –
31 | Oc1ccc(/C=C/c2cc(O)cc(O)c2)cc1 | – | 22.7 µM (active)
32 | CC1CCC(=O)C1=O (stereo not given) | inactive | –
33 | C=CC(=O)O[C@H]1C[C@@H]2CC[C@@]1(C)C2(C)C | inactive | –
34 | Nc1nc(N)nc(-c2ccccc2)n1 | inactive | –
35 | C=C(C)C1CC=C(C)CC1 (stereo not given) | inactive | –
36 | Oc1ccccc1Cc1ccccc1O | inactive | –
37 | O=C1CCCCC1C1CCCCC1 (stereo not given) | inactive | –
38 | CCCC=C(C=O)CC | inactive | –
39 | CCOc1ccc(NC(N)=O)cc1 | inactive | –
40 | CC(C=O)c1ccccc1 (stereo not given) | inactive | –
